# Data published in the supplement of paper PMC8728848.
# This excerpt belongs to a sample that is enriched for the strongest signals.
# Key:
# Assay in all cases: glycan array binding signal (z-score within array); higher = stronger binding
# Conditions in all cases: glycan notation: IUPAC condensed, linker removed
# [1] = target: Fuc(a1-2)Gal(b1-4)[Fuc(a1-3)]GlcNAc(b1-3)Gal(b1-4)Glc
# In short: (§1)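 Arrays were curated from the Consortium for Functional Glycomics database, 3228 in total, and kept only where the protein sequence was available. Binding is expressed as a within-array Z-score. This score was averaged across arrays of the same protein sequence at different concentrations or buffers and across linkers, and negative values can be read as non-binding.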
# [2] = target: Fuc(a1-2)[Gal(a1-3)]Gal(b1-4)GlcNAc(b1-3)Gal(b1-4)Glc
# In short: as §1
# [3] = target: Fuc(a1-3)[Gal3S(b1-4)]Glc
# In short: as §1
# [4] = target: Fuc(a1-6)GlcNAc
# In short: as §1
# [5] = target: Gal(b1-4)GlcNAc(b1-3)[Gal(b1-4)GlcNAc(b1-6)]Gal(b1-4)GlcNAc(b1-3)[Gal(b1-4)GlcNAc(b1-6)]Gal(b1-4)GlcNAc(b1-3)[Gal(b1-4)GlcNAc(b1-6)]Gal(b1-4)GlcNAc(b1-3)[Gal(b1-4)GlcNAc(b1-6)]Gal(b1-4)GlcNAc(b1-3)Gal(b1-4)Glc
# In short: as §1
# [6] = target: Glc(b1-3)Glc(b1-3)Glc(b1-3)Glc(b1-3)Glc(b1-3)Glc(b1-3)Glc
# In short: as §1
# [7] = target: Glc(b1-4)Glc
# In short: as §1
# [8] = target: Glc(b1-4)Glc(b1-4)Glc(b1-4)Glc(b1-4)Glc(b1-4)Glc(b1-4)Glc(b1-4)Glc(b1-4)Glc
# In short: as §1
# [9] = target: Glc(b1-4)Glc(b1-4)Glc(b1-4)Glc(b1-4)Glc(b1-4)Glc(b1-4)Glc(b1-4)Glc(b1-4)Glc(b1-4)Glc
# In short: as §1
# [10] = target: GlcNAc(a1-4)Gal(b1-3)[Fuc(a1-2)]Gal
# In short: as §1
# [11] = target: Kdn(a2-3)[GalNAc(b1-4)]Gal(b1-3)GlcNAc
# In short: as §1
# [12] = target: Man(a1-6)Man
# In short: as §1
# [13] = target: Neu5Ac(a2-3)Gal(b1-4)GlcNAc(b1-2)Man(a1-3)[Neu5Ac(a2-3)Gal(b1-4)GlcNAc(b1-2)Man(a1-6)]Man(b1-4)GlcNAc(b1-4)[Fuc(a1-6)]GlcNAc
# In short: as §1
# [14] = target: Neu5Ac(a2-3)Gal(b1-4)GlcNAc6S(b1-3)Gal6S(b1-3)GlcNAc6S
# In short: as §1
# [15] = target: Neu5Ac(a2-3)Gal(b1-4)[Fuc(a1-3)]GlcNAc(b1-3)Gal(b1-4)Glc
# In short: as §1
# [16] = target: Neu5Ac(a2-3)Gal6S(b1-4)[Fuc(a1-3)]GlcNAc6S(b1-3)Gal(b1-4)Glc
# In short: as §1
# [17] = target: Neu5Ac(a2-3)[GalNAc(b1-4)]Gal(b1-3)GalNAc(b1-4)[Neu5Ac(a2-3)]Gal(b1-4)Glc
# In short: as §1
# [18] = target: Neu5Ac(a2-3)[GalNAc(b1-4)]Gal(b1-4)Glc
# In short: as §1
# [19] = target: Neu5Ac(a2-6)Gal(b1-4)Glc
# In short: as §1
# [20] = target: Neu5Ac(a2-8)Neu5Ac(a2-3)Gal(b1-3)GalNAc(b1-4)[Neu5Ac(a2-8)Neu5Ac(a2-3)]Gal(b1-4)Glc
# In short: as §1
# [21] = target: Neu5Gc(a2-3)Gal(b1-3)GlcNAc(b1-3)Gal(b1-4)Glc
# In short: as §1
# [22] = target: Neu5Gc(a2-3)[GalNAc(b1-4)]Gal
# In short: as §1
# [23] = target: Neu5Gc(a2-6)Gal(b1-3)GlcNAc(b1-3)Gal(b1-4)Glc
# In short: as §1
# [24] = target: Neu5Gc(a2-6)Gal(b1-4)GlcNAc(b1-2)Man(a1-3)[Neu5Gc(a2-6)Gal(b1-4)GlcNAc(b1-2)Man(a1-6)]Man(b1-4)GlcNAc(b1-4)GlcNAc
# In short: as §1
# [25] = target: Neu5Gc(a2-6)GalNAc
# In short: as §1
# [26] = target: Xyl(a1-6)Glc(b1-4)[Xyl(a1-6)]Glc(b1-4)[Xyl(a1-6)]Glc(b1-4)Glc
# In short: as §1
binder,measurement,setting,value
"MIC1 (Toxoplasma gondii), O00834 (protein) VGPEAYGEASHSHSPASGRYIQQMLDQRCQEIAAELCQSGLRKMCVPSSRIVARNAVGITHQNTLQWRCFDTASLLESNQENNGVNCVDDCGHTIPCPGGVHRQNSNHATRHEILSKLVEEGVQRFCSPYQASANKYCNDKFPGTIARRSKGFGNNVEVAWRCYEKASLLYSVYAECASNCGTTWYCPGGRRGTSTELDKRHYTEEEGIRQAIGSVDSPCSEVEVCLPKDENPPLCLDESGQISRT",glycan array binding signal (z-score),[1],-0.296
same,glycan array binding signal (z-score),[2],-0.253
same,glycan array binding signal (z-score),[3],-0.041
same,glycan array binding signal (z-score),[4],-0.287
same,glycan array binding signal (z-score),[5],-0.287
same,glycan array binding signal (z-score),[6],-0.287
same,glycan array binding signal (z-score),[7],-0.287
same,glycan array binding signal (z-score),[8],-0.287
same,glycan array binding signal (z-score),[9],-0.287
same,glycan array binding signal (z-score),[10],-0.299
same,glycan array binding signal (z-score),[11],-0.274
same,glycan array binding signal (z-score),[12],-0.312
same,glycan array binding signal (z-score),[13],2.46
same,glycan array binding signal (z-score),[14],4.52
same,glycan array binding signal (z-score),[15],0.087
same,glycan array binding signal (z-score),[16],2.46
same,glycan array binding signal (z-score),[17],1.29
same,glycan array binding signal (z-score),[18],2.98
same,glycan array binding signal (z-score),[19],-0.342
same,glycan array binding signal (z-score),[20],-0.411
same,glycan array binding signal (z-score),[21],2.33
same,glycan array binding signal (z-score),[22],4.78
same,glycan array binding signal (z-score),[23],2.08
same,glycan array binding signal (z-score),[24],0.198
same,glycan array binding signal (z-score),[25],4.8
same,glycan array binding signal (z-score),[26],-0.287
